RecA intein inh: inhibitors of M. tuberculosis RecA intein splicing | actives 0.75% (n = 290,000) | inhibition, % (no concentration beside the values) | P9WHJ3 | cell-free RecA intein splicing, fluorescence; in the data active = inhibition above about 30%;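 also: 0% = vehicle wells and 100% = reference inhibitor control wells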
PriA SSB inh: blocks PriA binding to SSB C-terminal tail; AlphaScreen SSBct-PriA binding, biotinylated peptide; inhibition, % at 33 µM; actives 0.6% (n = 430,000); AID 1272365; in the data active = inhibition mostly above about 37%, no sharp cut-off; inactive = mostly below about 20%;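 also: plate controls were negative control peptide for no effect and reference peptide for full effect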
CCHF vOTU inh: CCHFV vOTU protease inhibition; actives 0.55% (n = 370,000); inhibition, % at 11.5 µM; AID 651958; Pep-AMC fluorescence; in the data active = inhibition above about 30%; also: 0% = vehicle wells with enzyme and 100% = no enzyme wells
SARS 3CLpro inh: SARS-CoV 3CLpro protease inhibition; recombinant SARS-CoV 3CLpro, quenched FRET peptide cleavage; inhibition, % at 6 µM; actives 0.14% (n = 290,000); in the data active = inhibition above about 12%
DUSP3 inh: inhibitors of human VHR1 phosphatase (DUSP3) | P51452 | recombinant VHR phosphatase, pNPP absorbance | inhibition, % at 13.3 µM | actives 0.52% (n = 290,000); in the data active = inhibition above about 50%
Target sequence (P51452 whole entry, looked up): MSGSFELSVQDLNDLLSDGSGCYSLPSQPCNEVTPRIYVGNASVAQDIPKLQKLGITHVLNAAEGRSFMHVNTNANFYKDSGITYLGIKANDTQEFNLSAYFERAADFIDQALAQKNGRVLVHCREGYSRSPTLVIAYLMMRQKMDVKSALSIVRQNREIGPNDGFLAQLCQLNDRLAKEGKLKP
* = called active by the depositor; . = not tested or not shown; ! = not active in a repeat. Hits are enriched below; roughly 1.7% of the tested compounds scored in any of these assays.

SMILES	RecA intein inh	PriA SSB inh	CCHF vOTU inh	SARS 3CLpro inh	DUSP3 inh
CNC(=O)/C(C#N)=C/c1c(N(Cc2ccccc2)Cc2ccccc2)nc2c(C)cccn2c1=O	31*	14	-24	7	0
COc1cccc(NC(=S)/C(=C(\[O-])c2ccc(C)c([N+](=O)[O-])c2)[n+]2ccccc2)c1	37*	.	-20	-2	25
CCC(C)C(=O)Nc1nc(C)c(-c2csc(Nc3cc(OC)ccc3OC)n2)s1 (centres undefined)	7	29	17	5	51*
C=CCn1c(O)c(C2=c3ccccc3=NC2=O)c2ccccc21	13	-18	2	-5	60*
COc1cccc([C@H](CN)OC)c1	.	-3	.	.	.
Cc1cccc(N=C2NN=C(c3ccccc3F)CS2)c1C	3	44*	23	-1	29
Cc1ccc(C)n1-c1ccc(C(=O)Nc2nc(-c3ccccn3)cs2)cc1	.	81	.	.	.
O=C1c2ccccc2C(=O)c2cc(S(=O)(=O)Nc3ccccc3)ccc21	32*	51	20	4	-2
O=C(Nc1nc(-c2ccccn2)cs1)C12CC3CC(CC(O)(C3)C1)C2	-1	76*	-4	5	-2
COc1ccc(NS(=O)(=O)c2nnc(NC(=O)c3ccccc3F)s2)cc1	-4	100*	4	3	2
CCOC(=O)C1CCCN(C2=NC(=O)/C(=C/c3ccc(N(C)C)cc3)S2)C1 (centres undefined)	-23	-7	7	-4	53*
C[C@H]1Cc2ccccc2N1C(=O)CSc1nnc(CCc2nc3ccccc3s2)o1	.	-9	.	.	.
c1ccc2c(-c3cc(C4CCNCC4)[nH]n3)cccc2c1	1	39*	-3	1	20
COC(=O)CSc1nnc(-c2ccc(OC)cc2OC)o1	-2	-12	-9	-2	27
O=C(NCCCn1nc(-c2cccs2)ccc1=O)c1ccc2c(c1)OCO2	.	-1	.	.	.
CCCN1CCCc2cc(CCNC(=O)c3ccccc3F)ccc21	.	68*	.	.	.
COc1ccc(Nc2oc(COc3ccc(Cl)cc3)nc2C#N)cc1	14	41*	18	2	3
O=C(CCCSc1ccc(F)cc1)Nc1nc(-c2ccccn2)cs1	.	11	.	.	.
CSc1nnc(NC(=O)c2cccc3ccccc23)s1	.	-4	.	.	.
COc1ccc(/C=C2/C(=O)N(c3c(F)c(F)c(F)c(F)c3F)N=C2C)cc1	4	-10	-2	1	4
O=C(NCC(=O)N1CC(Oc2nccs2)C1)OCc1ccccc1	.	-4	.	.	.
Cc1ccc2c(c1)c1cccc3c1n2CCN3CCC(N)=O	-16	58*	.	7	3
COc1ccc(OC)c(Nc2nc(-c3sc(NC(=O)C(C)(C)C)nc3C)cs2)c1	2	10	10	0	48
CCCn1c2ccccc2c2cn[nH]c(=O)c21	3	-6	5	5	59*
O=C(NCc1cnn2ccccc12)C1(c2cccs2)CCCC1	.	-7	.	.	.
SMILES	RecA intein inh	PriA SSB inh	CCHF vOTU inh	SARS 3CLpro inh	DUSP3 inh
Cc1c(C2C(C#N)=C(N)N(c3ccccc3C#N)C3=C2C(=O)CCC3)cnn1C (centres undefined)	0	38*	-2	2	2
CC1(C)C2CCC1(CS(=O)(=O)NCc1ccc(C(=O)c3ccsc3)s1)C(=O)C2 (centres undefined)	.	-24	.	.	.
O=C(NCc1ccc(F)cc1)C1CCCN1C(=O)Nc1ccccc1 (centres undefined)	2	-12	-1	-5	59*
NC(=NOC(=O)c1ccco1)c1ccccc1	.	-8	.	.	.
O=C(Cl)c1cc(Cl)ccn1	.	83*	.	.	.
Nc1ccc(/C=C/c2ccc3ncccc3c2)cc1	-5	-7	-8	0	26
Cn1nnn(-c2ccc(NC(=O)NCc3cccc4ccccc34)cc2)c1=O	.	1	.	.	.
OCCCCNCc1ccc(OCc2ccccc2)cc1	-5	11	4	1	52*
COc1cc(CNCCc2c[nH]c3ccccc23)cc(OC)c1OC	.	.	-3	.	.
COc1ccc(N2CC(C(=O)Nc3nnc(-c4ccnn4C)o3)CC2=O)cc1 (centres undefined)	.	71*	.	.	.
CN1CCN(c2cc(-c3cc(O)c4ncccc4c3)ccn2)CC1	.	67*	11	.	.
CCN(CC)CCCN1C(=O)C(=O)C(=C(O)c2ccccc2)C1c1cc(OC)ccc1OC (centres undefined)	.	-9	.	.	.
CN1C(=O)Cc2cc(NC(=O)c3ccc(-c4ccsc4)cc3)ccc21	.	58*	.	.	.
C/C(CC(=O)Nc1ccc(Cl)cc1)=N\NC(=O)C(=O)N1CCCCC1	78*	.	-1	3	16
CCCN1CCCc2cc(CCNC(=O)C(=O)Nc3cc(C)ccc3OC)ccc21	.	-14	.	.	.
COc1cccc2cc(C(=O)Nc3nc4ccc5sc(C)nc5c4s3)oc12	.	-16	.	.	.
CN(C)CCOc1ccc(/C(=C(/CCCl)c2ccccc2)c2ccccc2)cc1	33*	29	16	.	.
O=C(Nc1cccc(NC(=O)c2ccco2)c1)c1ccccc1	-2	-1	-8	-3	58*
COc1ccc2c(c1)CCCC2(O)CNS(=O)(=O)c1c(C)nn(C(C)C)c1C (centres undefined)	.	-13	.	.	.
Nc1cc2cccnc2c2ncccc12	.	152*	.	.	.
c1ccc(-c2cn(C[C@H]3CC[C@@H]([C@@H]4CC[C@H](Cn5cc(-c6ccccn6)nn5)O4)O3)nn2)nc1	0	101*	7	-10	-3
O=C(Cc1ccc(NC(=O)c2ccco2)cc1)NCc1cccs1	.	-7	.	.	.
C[C@@](O)(CNS(=O)(=O)c1ccccc1Br)Cc1ccco1	.	-13	.	.	.
C[C@H]1CN(C)CCN1CC1CCN(C(=O)c2cccc(Cl)c2)CC1	.	-3	.	.	.
O=C(c1ccccc1Cl)N1CCC(Oc2ccc(C(F)(F)F)cn2)CC1	.	1	.	.	.
SMILES	RecA intein inh	PriA SSB inh	CCHF vOTU inh	SARS 3CLpro inh	DUSP3 inh
CC(C)N(C(=O)Nc1ccc2nccnc2c1)C(C)C	-31	79*	-22	-10	18
CCn1cc(Cl)c(C(=O)Nc2ccccc2C(N)=O)n1	-4	45*	-6	1	12
Cc1cc(C)c(S(=O)(=O)ON2C(=O)c3ccccc3C2=O)cc1C	60*	-12	-14	6	29
O=C(NCc1ccc(F)cc1)C(=O)NCc1ccc(C(=O)c2ccco2)s1	.	-10	.	.	.
CN(O)C=c1ccc2c(n1)C(=O)C=CC=2	.	95*	.	.	.
Cc1ccccc1CS(=O)(=O)Cc1ccc(C(=O)N2CCC3(CC2)OCCO3)o1	6	-1	1	-6	51*
O=C(Nc1ccn(Cc2c(F)c(F)c(F)c(F)c2F)n1)c1ccc(COc2ccccc2Cl)cc1	2	-18	-14	-1	52*
CC(C)=NNC(=S)NC(C)(C)C	.	43*	.	.	.
Cc1ccc(-n2cc(C(=O)NCCCc3ccccc3)nn2)cc1	.	-8	.	.	.
Cn1c(=O)c(C(=O)NCCc2ccc(Cl)cc2)c(O)c2ccccc21	1	-41	-4	1	59*
CN(C)CCCN(C(=O)c1cc2c(ccc3ccccc32)oc1=O)c1nc2cc3c(cc2s1)OCCO3	.	66*	.	.	.
CC(=O)Nc1ccc(S(=O)(=O)Nc2ccc3c(c2)N(CCC(C)C)C(=O)C(C)(C)CO3)cc1	.	12	.	.	.
COc1ccc(S(=O)(=O)NC[C@@](C)(O)CCSC)c(C)c1	.	-2	.	.	.

From PubChem
